From PubChem BioAssay (NCATS)
Records with an inconclusive call do not appear. Active and inactive are the calls of the source. Unless noted, the call rests on the fitted dose curve.

Key:
[1] = Confirmation and Secondary Assay for Modulators of Hemoglobin Beta Chain Splicing at IVS2 654 locus (AID 910; active means well fitted curve in the direction sought with a large enough effect; an effect the other way counts as inactive or inconclusive;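 further: HeLa cells stably carrying EGFP split by mutant beta-globin IVS2-654 intron; % of control where 0% means no effect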)
Method in brief: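 HeLa cells stably expressing EGFP interrupted by β-globin IVS2-654 intron, seeded overnight in Opti-MEM/2% FCS, then treated 2 days at 37 °C. Restored splicing read as total peak GFP intensity per well by laser scanning cytometry (488 nm excitation, 500–520 nm emission); 500 nM antisense PNA as control.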

[2] = Confirmation and Secondary Assay for Modulators of Hemoglobin Beta Chain Splicing at IVS2 705 locus (AID 930; active means well fitted curve in the direction sought with a large enough effect; an effect the other way counts as inactive or inconclusive;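 further: HeLa cells stably expressing the EGFP-705 splicing reporter; GFP fluorescence per well restored by corrected splicing of the IVS2-705 intron in EGFP; % of control where 0% means no effect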)
Method in brief: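 Assay measures total GFP intensity per well in HeLa EGFP-705 cells after 2 days with compound; mis-splicing normally truncates EGFP, so fluorescence indicates corrected splicing.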

[3] = qHTS Assay for Lipid Storage Modulators (AID 1519); conditions: Drosophila S3 cells, BODIPY lipid droplet/cell ratio, laser cytometry, cells loaded with oleic acid; for activity change, negative = inhibition: at 57.5 µM (top of the series); on activity change, negative = inhibition: on the % scale 0 is the no-effect control and ±100 the full control effect
Method in brief: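 Cells seeded at 5,000 per well were treated with compounds over a concentration series and loaded with oleic acid (400 uM, as added). Lipid droplet fluorescence (488 nm excitation, 500-530 nm channel) was read by laser-scanning cytometry and normalized to 20 uM Triacsin C.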

[4] = Confirmatory qHTS to identify inhibitors of SARS-CoV-2 cell entry (AID 1645844); further: nearly all actives have a fitted effect of over 45% in size; further: potency means the concentration at half of the fitted maximal effect
Method in brief: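 HEK293-ACE2 cells were pretreated 1 h with compound, then infected with MLV-based pseudoparticles bearing C-terminally truncated Wuhan-Hu-1 spike for 48 h at 37C; luciferase luminescence normalized to spike PP and bald PP wells.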

[5] = Cytotoxicity counterscreen for inhibitors of SARS-CoV-2 cell entry (AID 1645845); conditions: outcome: dose series up to 57.1 µM unless noted; further: nearly all actives have a fitted effect of over 50% in size; further: potency means the concentration at half of the fitted maximal effect
Method in brief: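 HEK293-ACE2 cells (Expi293F stably expressing human ACE2) seeded overnight, then compound for 1 h plus 48 h at 37C. Viability as ATP content by luminescence; normalized to wells with cells and media-only wells.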

[6] = Primary qHTS to identify inhibitors of SARS-CoV-2 cell entry (AID 1645846); conditions: SARS-CoV-2 pseudovirus cell entry assay, luminescence; activity change, negative = inhibition: at 57.1 µM (top of the series) unless noted; further: nearly all actives have a fitted effect of over 45% in size; further: potency means the concentration at half of the fitted maximal effect
Method in brief: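 Inhibition of spike-mediated entry was scored in human ACE2-transfected Expi293F cells. Particles were MLV-pseudotyped with Wuhan-Hu-1 S carrying a 19-aa C-terminal deletion; signal was luciferase after two days, scaled between spike PP and fusion-protein-free PP.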

[7] = VSVG counterscreen qHTS to identify inhibitors of SARS-CoV-2 cell entry (AID 1645847); further: nearly all actives have a fitted effect of over 65% in size; further: potency means the concentration at half of the fitted maximal effect; on activity change, negative = inhibition: on the % scale 0 is the no-effect control and ±100 the full control effect
Method in brief: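 Luminescence from a luciferase reporter, normalised to bald particle and VSV-G pseudotyped particle wells, is the read-out. Cells are HEK293 expressing human ACE2, exposed to compound 1 h before a 48 h particle infection at 37 °C.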

[8] = molecular target: Cytochrome P450 3A4 (Homo sapiens) (UniProt P08684); test: qHTS Assay for Activators of Cytochrome P450 3A4 (AID 885; active means well fitted curve in the direction sought with a large enough effect; an effect the other way counts as inactive or inconclusive; further: nearly all actives have a fitted effect of over 65% in size)
Method in brief: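 Signal was normalized against complete inhibition by 57 uM ketoconazole. The reaction used 20nM CYP3A4 with 25uM Luciferin-PPXE, 10-min compound preincubation and a 60-min NADPH-supported step at RT.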

[9] = molecular target: Cytochrome P450 2D6 (Homo sapiens) (UniProt P10635); test: Cytochrome P450 family 2 subfamily D member 6 (CYP2D6) small molecule antagonists: luciferase biochemical (cell-free) qHTS assay (AID 1645840; active means well fitted curve in the direction sought with a large enough effect in the repeat runs; an effect the other way counts as inactive or inconclusive; further: on the % scale 0 is the no-effect control and ±100 the full control effect; nearly all actives have a fitted effect of over 55% in size)
Method in brief: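 P450-Glo luminescent screen: recombinant CYP2D6 enzyme–proluciferin substrate mix preincubated with compound 10 min at room temperature, then NADPH regeneration added for 1 h at room temperature. Detection reagent added for 20 min; luciferin light read as relative luminescence units.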

[10] = molecular target: Cytochrome P450 2C9 (Homo sapiens) (UniProt P11712); test: Cytochrome P450 family 2 subfamily C member 9 (CYP2C9) small molecule antagonists: luciferase biochemical (cell-free) qHTS assay (AID 1645842; active means well fitted curve in the direction sought with a large enough effect in the repeat runs; an effect the other way counts as inactive or inconclusive; further: on the % scale 0 is the no-effect control and ±100 the full control effect; nearly all actives have a fitted effect of over 55% in size)
Method in brief: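 Luminescence, after 20 min with luciferin detection reagent, reflected CYP2C9 turnover during a 1 h NADPH-driven reaction at 37C. Enzyme-substrate mix contained 0.4% bovine serum albumin and was preincubated with compound 10 min at room temperature.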

[11] = molecular target: Cytochrome P450 3A4 (Homo sapiens) (UniProt P08684); test: qHTS Assay for Inhibitors and Substrates of Cytochrome P450 3A4 (AID 884; active means well fitted curve in the direction sought with a large enough effect; an effect the other way counts as inactive or inconclusive; further: on the % scale 0 is the no-effect control and ±100 the full control effect; nearly all actives have a fitted effect of over 50% in size)
Method in brief: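 20 nM human CYP3A4 with 25 uM Luciferin-PPXE (at KM) in 200 mM KPO4, preincubated 10 min with compound; NADPH regeneration started a 60 min RT reaction. Luciferin detected by luminescence, normalized to 57 uM ketoconazole as full inhibition.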

[12] = Primary qHTS for inhibitors of nuclear receptor binding SET domain protein 2 (NSD2) in an isogenic RCH-ACV NSD2 p.E1099K mutant (9B) (AID 1645876; active means well fitted curve in the direction sought with a large enough effect; an effect the other way counts as inactive or inconclusive; further: on the % scale 0 is the no-effect control and ±100 the full control effect; nearly all actives have a fitted effect of over 70% in size)
[13] = Primary qHTS for inhibitors of nuclear receptor binding SET domain protein 2 (NSD2) in an RCH-ACV wild type WT cells (2C) (AID 1645877; active means well fitted curve in the direction sought with a large enough effect; an effect the other way counts as inactive or inconclusive; further: on the % scale 0 is the no-effect control and ±100 the full control effect; nearly all actives have a fitted effect of over 70% in size)
[14] = molecular target: Glutathione peroxidase 1 (Homo sapiens) (UniProt P07203); test: Primary qHTS Assay for Inhibitors of Recombinant Selenoprotein Glutathione Peroxidase 1 (GPX1) (AID 1845191; active means well fitted curve in the direction sought with a large enough effect; an effect the other way counts as inactive or inconclusive; further: nearly all actives have a fitted effect of over 65% in size)
Method in brief: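 GR-coupled assay: compounds preincubated 30 min at room temperature with GPX1, then reaction started with CHP; final 10 nM GPX1, 1 mM GSH, 0.5 mM CHP, 0.5 mM NADPH, 100 nM GR, 0.01% BSA, pH 7.5 Tris buffer. NADPH fluorescence (340/450 nm) read at 0 and 15 min.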

[15] = qHTS drug screen for cell cycle checkpoint inhibitors in PARPi-resistant BRCA-mutant ovarian cancer cell lines. (AID 1963452); conditions: PEO1/OlaR viability, CellTiter-Glo luminescence, 96 h, stronger effect = lower value
Method in brief: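 PEO1, PEO4 and PEO1/OlaR ovarian cancer cells, 600 per well, exposed 96 h at 37C to a dilution series. Viability read by CellTiter-Glo luminescence, normalized to DMSO and empty wells; activity summarized as Z-AUC.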

[16] = measured here: cell count channel max response
[17] = measured here: lipid channel max response

Chain of Cytochrome P450 3A4 (Homo sapiens) (P08684 whole entry, looked up): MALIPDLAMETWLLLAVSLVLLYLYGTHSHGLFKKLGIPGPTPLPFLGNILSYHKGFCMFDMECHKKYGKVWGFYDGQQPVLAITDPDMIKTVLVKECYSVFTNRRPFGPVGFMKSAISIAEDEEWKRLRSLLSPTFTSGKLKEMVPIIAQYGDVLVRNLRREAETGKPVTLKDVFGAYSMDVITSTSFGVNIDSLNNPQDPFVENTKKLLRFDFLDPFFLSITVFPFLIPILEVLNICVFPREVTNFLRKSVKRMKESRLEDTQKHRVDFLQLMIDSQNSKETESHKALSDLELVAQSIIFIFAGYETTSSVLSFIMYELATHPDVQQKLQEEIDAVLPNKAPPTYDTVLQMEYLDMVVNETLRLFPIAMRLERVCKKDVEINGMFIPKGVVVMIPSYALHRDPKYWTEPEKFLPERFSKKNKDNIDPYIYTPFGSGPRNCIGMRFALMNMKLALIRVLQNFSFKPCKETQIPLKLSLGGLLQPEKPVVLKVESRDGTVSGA
Chain of Cytochrome P450 2C9 (Homo sapiens) (P11712 whole entry, looked up): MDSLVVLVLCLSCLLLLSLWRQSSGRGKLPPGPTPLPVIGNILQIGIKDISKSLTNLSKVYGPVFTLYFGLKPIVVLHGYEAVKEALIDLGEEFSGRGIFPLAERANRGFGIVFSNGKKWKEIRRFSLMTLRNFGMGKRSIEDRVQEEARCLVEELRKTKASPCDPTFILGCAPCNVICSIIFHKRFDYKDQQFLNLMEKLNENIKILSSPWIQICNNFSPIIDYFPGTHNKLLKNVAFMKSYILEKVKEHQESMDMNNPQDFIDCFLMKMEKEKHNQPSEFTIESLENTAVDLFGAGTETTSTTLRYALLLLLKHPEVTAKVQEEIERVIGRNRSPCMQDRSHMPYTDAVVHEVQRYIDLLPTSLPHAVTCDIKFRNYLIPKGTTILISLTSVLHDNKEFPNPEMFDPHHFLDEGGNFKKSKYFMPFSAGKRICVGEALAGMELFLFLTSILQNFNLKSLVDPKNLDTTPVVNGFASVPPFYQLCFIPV
Chain of Glutathione peroxidase 1 (Homo sapiens) (P07203 whole entry, looked up): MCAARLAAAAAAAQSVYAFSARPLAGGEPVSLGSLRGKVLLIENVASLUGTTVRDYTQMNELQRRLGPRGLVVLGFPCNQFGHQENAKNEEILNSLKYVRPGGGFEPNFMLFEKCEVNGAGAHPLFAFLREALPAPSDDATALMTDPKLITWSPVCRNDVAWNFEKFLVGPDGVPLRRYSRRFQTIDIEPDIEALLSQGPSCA
Chain of Cytochrome P450 2D6 (Homo sapiens) (P10635 whole entry, looked up): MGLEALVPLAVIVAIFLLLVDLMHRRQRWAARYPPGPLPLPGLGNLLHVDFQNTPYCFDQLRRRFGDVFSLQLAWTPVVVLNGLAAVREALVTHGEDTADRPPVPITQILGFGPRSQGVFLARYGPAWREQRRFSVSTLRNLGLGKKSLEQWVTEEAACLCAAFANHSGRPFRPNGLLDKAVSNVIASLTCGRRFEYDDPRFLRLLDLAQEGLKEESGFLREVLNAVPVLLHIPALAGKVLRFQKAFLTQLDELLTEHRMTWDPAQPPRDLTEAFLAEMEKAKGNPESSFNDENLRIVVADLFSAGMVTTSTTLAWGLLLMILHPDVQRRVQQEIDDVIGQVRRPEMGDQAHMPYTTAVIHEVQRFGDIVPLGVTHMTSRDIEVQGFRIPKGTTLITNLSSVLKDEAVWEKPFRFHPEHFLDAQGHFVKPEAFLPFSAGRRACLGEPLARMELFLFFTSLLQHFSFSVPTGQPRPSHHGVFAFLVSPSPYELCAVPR

## NC(=NCCCC(N)C(=O)O)N[N+](=O)[O-] (stereo not given)
[1]
  Potency: inactive
[2]
  Potency: inactive
[3]
  activity change, negative = inhibition: 0.218% (inactive)
[3]; [16]
  max response: -5.56%
[3]; [17]
  max response: -2.81%

## COc1cc(OC)c(/C=C/S(=O)(=O)Cc2ccc(OC)c(OP(=O)(O)O)c2)c(OC)c1
[4]
  Potency: 0.0175 µM (active)
[5]
  Potency: inactive
[6]
  activity change, negative = inhibition: -77.7%
[7]
  Potency: 0.0393 µM (active)

## S=C=NCc1ccccc1
[8]
  Potency: inactive
[1]
  Potency: inactive
[2]
  Potency: inactive
[3]
  activity change, negative = inhibition: 4.36% (inactive)
[3]; [16]
  max response: -6.33%
[3]; [17]
  max response: 0.435%

## CC(C)c1cc(CNc2nc(Nc3cc(C4CC4)[nH]n3)cc(N3CCN(C)CC3)n2)on1
[4]
  Potency: 0.215 µM (active)
[5]
  Potency: 12.6 µM (active)
[6]
  Potency: 2.51 µM (active)
[7]
  Potency: 0.541 µM (active)

## C=CCC1(CC(C)C)C(=O)NC(=O)NC1=O
[9]
  Potency: inactive
[10]
  Potency: inactive

## COc1ncc(Nc2ncc(C(C)N3CCN(S(C)(=O)=O)CC3)cc2-c2nc(C)nc(N)n2)cc1F (stereo not given)
[4]
  Potency: 1.52 µM (active)

## C=C1C2CCC3[C@@](CC[C@@H]4C(C(=O)O)CC(OC5OC(CO)C(OS(=O)(=O)O)C(OS(=O)(=O)O)C5OC(=O)CC(C)C)C[C@]34C)(C2)C1O (stereo not given in full)
[11]
  Potency: inactive
[1]
  Potency: inactive
[2]
  Potency: inactive
[3]
  activity change, negative = inhibition: 1.97% (inactive)
[3]; [16]
  max response: -12%
[3]; [17]
  max response: -7.92%

## COc1ccc(S(=O)(=O)N2CCc3cccc(-c4ccncc4)c32)cc1
[4]
  Potency: 0.961 µM (active)
[7]
  Potency: 1.52 µM (active)

## CC/C(=C(/c1ccc(O)cc1)c1ccc(OCCNC)cc1)c1ccccc1
[4]
  Potency: 17.1 µM (active)
[5]
  Potency: inactive
[6]
  activity change, negative = inhibition: -36.5%
[7]
  Potency: 24.1 µM (active)

## CCN(CCCOc1ccc2c(Nc3cc(CC(=O)Nc4cccc(F)c4)[nH]n3)ncnc2c1)CCOP(=O)(O)O
[4]
  Potency: 0.0341 µM (active)
[5]
  Potency: inactive
[7]
  Potency: 0.0764 µM (active)

## C=C1C[C@H]2C=Nc3cc(OCCCOc4cc5c(cc4OC)C(=O)N4CC(=C)C[C@H]4C=N5)c(OC)cc3C(=O)N2C1
[4]
  Potency: 0.0015 µM (active)
[5]
  Potency: inactive
[6]
  activity change, negative = inhibition: -62%
[7]
  Potency: 0.0014 µM (active)

## CN1C(=O)[C@@H](NC(=O)c2cc(Cc3ccccc3)on2)COc2ccccc21
[4]
  Potency: inactive
[5]
  Potency: inactive
[7]
  Potency: inactive

## C=CC(=O)Nc1cccc(Nc2nc(Nc3ccc(OCCOC)cc3)ncc2F)c1
[4]
  Potency: 6.81 µM (active)
[5]
  Potency: inactive
[7]
  Potency: 4.82 µM (active)

## Nc1nc(-c2nn(Cc3ccccc3F)c3ncccc23)ncc1C1CC1
[4]
  Potency: 5.41 µM (active)
[7]
  Potency: 12.1 µM (active)

## NC(=O)c1ccccc1Nc1ccnc(Nc2cccc(O)c2)n1
[4]
  Potency: 9.61 µM (active)
[6]
  Potency: 8.91 µM (active)
[7]
  Potency: 7.64 µM (active)

## Cc1c(-c2ccc(-c3ccccc3F)cc2)nc2ccc(F)cc2c1C(=O)O
[4]
  Potency: 0.108 µM (active)
[5]
  Potency: inactive
[6]
  activity change, negative = inhibition: -89.2%
[7]
  Potency: 0.136 µM (active)

## C[C@H]1[C@H](O)[C@@H](C)/C=C/C=C/CC/C=C/C=C/C=C/C=C/[C@H](O[C@@H]2O[C@H](C)[C@@H](O)[C@H](N)[C@@H]2O)C[C@@H]2O[C@](O)(C[C@@H](O)[C@H](O)CC[C@@H](O)C[C@@H](O)C[C@@H](O)CC(=O)O[C@H]1C)C[C@H](O)[C@H]2C(=O)O
[4]
  Potency: 9.61 µM (active)
[5]
  Potency: inactive
[12]
  Potency: inactive
[13]
  Potency: inactive
[14]
  Potency: inactive
[15]
  Z-AUC: 1.03 (inactive)
[15]; measured here: PEO1 parental Z-AUC
  Z-AUC: 0.678
[15]; measured here: PEO4 Z-AUC
  Z-AUC: 1.2

## COc1ccc(N(C)c2nc(C)nc3ccccc23)cc1
[4]
  Potency: 6.81 µM (active)
[6]
  activity change, negative = inhibition: -80.5%
[7]
  Potency: 4.82 µM (active)

## COc1cccc2c1C(=O)c1c(O)c3c(c(O)c1C2=O)C[C@@](O)(/C(CO)=N/NC(=O)CCCCCN1C(=O)C=CC1=O)C[C@@H]3O[C@H]1C[C@H](N)[C@H](O)[C@H](C)O1
[4]
  Potency: 0.429 µM (active)
[6]
  Potency: 1 µM (active)
[7]
  Potency: 0.341 µM (active)
